In PubChem BioAssay (NCATS):
A number with no mark means an inactive call. Records with an inconclusive call do not appear. Entries that show only a call come without a potency. Active and inactive are the calls of the source. Unless noted, calls follow the shape of the dose curve; as a rule, active = well fitted curve in the direction sought with a large enough effect; inconclusive = small, poorly fitted or top-dose-only effect, or another doubt; inactive = no such curve, though single readings can be large; an effect the other way counts as inactive or inconclusive.

Experiments:
Furin (Homo sapiens) = Furin (Homo sapiens) (UniProt P09958); assay: Furin counterscreen qHTS for Zika virus inhibitors (AID 1347149); also: nearly all actives have a fitted effect of over 70% in size; also: potency is read from the fitted curve at half-maximal effect;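 as to activity change, negative = inhibition: purified recombinant full-length human furin enzyme at 5 nM; fluorescence gain from furin cutting a BOC-RVRR-AMC peptide substrate over 15 min; top concentration of the series differs between compounds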
Sequence of Furin (Homo sapiens) (P09958 whole entry, looked up): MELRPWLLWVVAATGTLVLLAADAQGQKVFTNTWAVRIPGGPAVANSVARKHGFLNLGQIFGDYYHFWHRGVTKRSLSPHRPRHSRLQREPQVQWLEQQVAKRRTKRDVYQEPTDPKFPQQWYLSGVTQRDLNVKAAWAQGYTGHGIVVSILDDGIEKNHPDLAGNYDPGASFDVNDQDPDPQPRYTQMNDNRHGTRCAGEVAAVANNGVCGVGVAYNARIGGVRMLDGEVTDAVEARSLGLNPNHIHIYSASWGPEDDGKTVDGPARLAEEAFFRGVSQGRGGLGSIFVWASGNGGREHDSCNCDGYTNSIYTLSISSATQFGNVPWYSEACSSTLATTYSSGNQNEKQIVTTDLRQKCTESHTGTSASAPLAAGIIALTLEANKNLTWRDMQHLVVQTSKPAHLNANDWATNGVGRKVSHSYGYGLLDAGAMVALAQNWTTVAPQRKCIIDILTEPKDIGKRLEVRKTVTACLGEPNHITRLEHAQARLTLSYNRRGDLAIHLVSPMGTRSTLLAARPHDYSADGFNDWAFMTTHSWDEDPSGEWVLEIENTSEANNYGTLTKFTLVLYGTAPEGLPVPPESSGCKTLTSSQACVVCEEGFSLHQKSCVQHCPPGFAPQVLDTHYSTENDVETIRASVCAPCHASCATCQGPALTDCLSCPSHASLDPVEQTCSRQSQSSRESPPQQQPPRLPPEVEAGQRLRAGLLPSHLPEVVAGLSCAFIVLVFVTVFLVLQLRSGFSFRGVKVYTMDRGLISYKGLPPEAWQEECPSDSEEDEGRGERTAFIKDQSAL
Summary of the method: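 Fluorogenic cleavage of BOC-RVRR-AMC (2 microM final, Km ~15 µM) was monitored (ex 340, em 450 nm) at 37C after 15 min RT preincubation of 5 nM furin with compounds in HEPES pH 7.0 buffer with CaCl2 and Triton X-100. Percent inhibition was fitted to a 4-parameter Hill curve.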

[1] = system: Zika virus NS2B-NS3 protease (unlinked complex); assay: Confirmatory screen GU AMC qHTS for Zika virus inhibitors (AID 1347153); also: potency is read from the fitted curve at half-maximal effect; nearly all actives have a fitted effect of over 70% in size
Summary of the method: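 Unlinked enzyme 25 nM, Tris pH 8.0/0.01% Tween 20; cpd 15 min RT, dark; + AMC substrate 10 µM (Km 18.3 µM); 340/450 nm read at t0 and 15 min; % inhibition → 4-param fit.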

[2] = Confirmatory screen GU Rhodamine qHTS for Zika virus inhibitors qHTS (AID 1347157); also: potency is read from the fitted curve at half-maximal effect; nearly all actives have a fitted effect of over 70% in size
Summary of the method: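 In dose–response format, inhibition of unlinked protease (25 nM) was measured with 1.5 microM bis-peptide Rhodamine110 substrate. Aprotinin served as the intraplate control.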

[3] = Confirmatory screen NINDS Rhodamine qHTS for Zika virus inhibitors (AID 1347161); also: potency is read from the fitted curve at half-maximal effect; nearly all actives have a fitted effect of over 60% in size
Summary of the method: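 Each compound, titrated, sat 15 min with 25 nM linked protease before 1.5 microM Rhodamine110 substrate went in. Fluorescence gain over the next 15 min, in pH 8.0 Tris with Tween 20, gave Hill-fitted curves.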

[4] = system: Zika virus NS2B-NS3 protease (linked construct); assay: 384 well plate NINDS Rhodamine confirmatory qHTS for Zika virus inhibitors (AID 1347164);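 also: fluorescence from protease cleavage of Ac-LKRR-rhodamine 110 substrate; potency is read from the fitted curve at half-maximal effect; nearly all actives have a fitted effect of over 65% in size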
Summary of the method: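 Linked NS2B-NS3 protease (final 5, 30 or 60 nM) preincubated ~15 minutes with compounds, then 10 microM Ac-LKRR-Rhodamine 110 added. Fluorescence (485/538 nm) read after 25 minutes at room temperature, normalized to no-enzyme and no-inhibitor controls.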

[5] = Vero cells viability qHTS for Zika virus inhibitors (AID 1347167)
Summary of the method: (§1)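 Compounds were tested in concentration series on cells grown in DMEM containing 4% FBS. After 24 to 48 hours, cellular ATP was measured by luminescence with CellTiter Glo.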

[6] = HepG2 cells viability qHTS for Zika virus inhibitors (AID 1347168)
Summary of the method: as §1

[7] = Tertiary RLuc qRT-PCR qHTS assay for Zika virus inhibitors (AID 1347169); also: potency is read from the fitted curve at half-maximal effect; nearly all actives have a fitted effect of over 55% in size
Summary of the method: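 Vero cells (1,000/well) infected with recombinant ZIKV-RLuc (Cambodian) at MOI 1-2 after compound addition, 48-72 hrs at 37 degrees C. Live-cell Renilla luciferase substrate added; luminescence read after 1-1.5 hrs.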

[8] = target: N-terminal Xaa-Pro-Lys N-methyltransferase 1 (Homo sapiens) (UniProt Q9BV86); assay: Confirmatory qHTS for Inhibitors of N-terminal methyltransferase 1 (NTMT1): MTaseGlo Assay (AID 1645874); also: nearly all actives have a fitted effect of over 65% in size; also: potency is read from the fitted curve at half-maximal effect;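 as to activity change, negative = inhibition: luminescence from SAH made as NTMT1 methylates SPKRIA peptide using SAM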
Summary of the method: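 Compounds are incubated with 125 nM NTMT1 and 100 uM SAM for 15 min before the SPKRIA peptide (1 uM) starts a 30 min room-temperature methylation. SAH is measured by coupled luciferase luminescence and curves fitted to a Hill equation.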

[9] = target: Calcium and integrin-binding protein 1 (Homo sapiens) (UniProt Q99828); assay: Confirmatory qHTS for Identification of Calcium Integrin Binding Protein 1 (CIB1) Competitor (AID 1508617); also: nearly all actives have a fitted effect of over 65% in size
Sequence of Calcium and integrin-binding protein 1 (Homo sapiens) (Q99828 whole entry, looked up): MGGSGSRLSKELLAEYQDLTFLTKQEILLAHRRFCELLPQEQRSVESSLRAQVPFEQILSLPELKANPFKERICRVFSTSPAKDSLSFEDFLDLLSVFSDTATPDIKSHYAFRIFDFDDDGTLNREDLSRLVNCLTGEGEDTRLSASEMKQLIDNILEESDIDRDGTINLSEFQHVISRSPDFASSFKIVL
Summary of the method: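 Binding competition between test compounds and fluorescent alphaIIb peptide for 1 uM CIB1-GST is monitored by FP at 480/540 nm. Final compound range is up to 114 uM; unlabeled peptide serves as reference competitor.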

[10] = Primary qHTS for small molecule stabilizers of the endoplasmic reticulum resident proteome: Secreted ER Calcium Modulated Protein (SERCaMP) assay (AID 1508630)
Summary of the method: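 GLuc-SERCaMP-expressing SH-SY5Y cells, pretreated 16 h with compound, are challenged with thapsigargin to empty ER calcium stores; after 4 h, coelenterazine is added directly to the medium and luminescence is imaged.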

[11] = AP1 Signaling Pathway (AID 357; active = well fitted curve in either direction with a large enough effect, not every such curve was filed as active;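 also: ME-180 reporter cells stimulated with EGF at its EC50 level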); conditions: ME-180 (cervical carcinoma) AP-1-bla reporter, EGF-induced, beta-lactamase ratio, 5 h
Summary of the method: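 Beta-lactamase reporter under AP-1 response element, ME-180 background. Stimulus: EC50 EGF. Compound exposure 5 h, 37 °C. Detection: CCF4, 2.5 h RT, 460/530 nm. Values: AC50 from titration.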

[12] = target: Glucocorticoid receptor (Homo sapiens) (UniProt P04150); assay: GR-GFP Redistribution (AID 450;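 active = compounds whose dose series gives a full or clear partial fitted curve of increased nuclear translocation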; also: potency is read from the fitted curve at half-maximal effect); conditions: U2OS GR-GFP nuclear translocation, laser cytometry, 2 h
Sequence of Glucocorticoid receptor (Homo sapiens) (P04150 whole entry, looked up): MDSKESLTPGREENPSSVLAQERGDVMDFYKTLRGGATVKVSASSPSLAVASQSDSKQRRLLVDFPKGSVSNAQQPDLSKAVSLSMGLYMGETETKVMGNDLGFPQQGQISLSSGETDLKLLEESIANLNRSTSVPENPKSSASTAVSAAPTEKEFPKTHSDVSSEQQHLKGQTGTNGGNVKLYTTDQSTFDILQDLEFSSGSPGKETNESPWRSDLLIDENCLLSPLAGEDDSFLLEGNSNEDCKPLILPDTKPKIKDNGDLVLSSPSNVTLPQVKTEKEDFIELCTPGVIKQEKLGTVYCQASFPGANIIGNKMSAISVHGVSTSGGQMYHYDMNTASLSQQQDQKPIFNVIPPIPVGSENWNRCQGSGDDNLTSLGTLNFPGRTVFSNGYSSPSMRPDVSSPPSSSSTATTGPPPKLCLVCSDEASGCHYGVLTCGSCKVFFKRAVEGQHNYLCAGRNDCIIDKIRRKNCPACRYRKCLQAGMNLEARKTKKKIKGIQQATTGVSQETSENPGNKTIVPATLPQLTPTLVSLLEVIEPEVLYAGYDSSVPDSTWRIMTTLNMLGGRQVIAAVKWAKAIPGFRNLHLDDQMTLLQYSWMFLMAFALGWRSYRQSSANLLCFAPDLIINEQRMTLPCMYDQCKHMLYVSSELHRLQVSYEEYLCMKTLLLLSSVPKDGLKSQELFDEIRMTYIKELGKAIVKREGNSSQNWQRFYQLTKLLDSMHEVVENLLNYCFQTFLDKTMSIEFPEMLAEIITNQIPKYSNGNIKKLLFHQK

[13] = target: Cytochrome P450 1A2 (Homo sapiens) (UniProt P05177); assay: p450-cyp1a2 (AID 410; calls by dose curve; also: potency is read from the fitted curve at half-maximal effect)
Sequence of Cytochrome P450 1A2 (Homo sapiens) (P05177 whole entry, looked up): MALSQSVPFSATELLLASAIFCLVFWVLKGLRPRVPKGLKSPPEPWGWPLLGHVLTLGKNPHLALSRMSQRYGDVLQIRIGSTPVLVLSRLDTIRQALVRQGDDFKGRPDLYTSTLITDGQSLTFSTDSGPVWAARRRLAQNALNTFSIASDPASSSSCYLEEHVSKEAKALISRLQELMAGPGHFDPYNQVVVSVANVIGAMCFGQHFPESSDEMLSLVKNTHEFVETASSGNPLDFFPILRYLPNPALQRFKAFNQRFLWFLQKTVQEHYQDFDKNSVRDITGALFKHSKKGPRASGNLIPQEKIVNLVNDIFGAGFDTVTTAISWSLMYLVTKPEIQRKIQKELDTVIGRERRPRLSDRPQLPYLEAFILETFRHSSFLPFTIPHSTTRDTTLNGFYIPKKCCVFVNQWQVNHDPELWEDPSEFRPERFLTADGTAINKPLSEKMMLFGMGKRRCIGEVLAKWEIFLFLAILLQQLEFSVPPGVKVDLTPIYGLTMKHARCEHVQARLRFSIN
Summary of the method: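 Inhibition was calculated relative to 57 uM furafylline (full inhibition). The reaction used human CYP1A2 at 20nM with Luciferin-ME at its Km, 100uM, driven by an NADPH-regenerating system for 60 min at room temperature.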

[14] = target: Ubiquitin carboxyl-terminal hydrolase 1 (Homo sapiens) (UniProt O94782); assay: Inhibitors of USP1/UAF1: Pilot qHTS (AID 504865);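 also: rhodamine fluorescence freed from ubiquitin-rhodamine substrate followed over time; top concentration of the series differs between compounds; nearly all actives have a fitted effect of over 35% in size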
Summary of the method: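 USP1/UAF1 complex at 1 nM preincubated 15 min at room temperature with compound, then Ub-Rho substrate added at 150 nM final. Fluorescence (480/540 nm) read kinetically in 50 mM HEPES pH 7.8, 0.5 mM EDTA, 1 mM TCEP, 0.1 mg/ml BSA, 0.01% Tween-20.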

[15] = target: Voltage-gated inwardly rectifying potassium channel KCNH2 (Homo sapiens) (UniProt Q12809); assay: qHTS Assay for Small Molecule Inhibitors of the Human hERG Channel Activity (AID 588834);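 also: lower thallium flux fluorescence means stronger hERG block; nearly all actives have a fitted effect of over 50% in size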; also: potency is read from the fitted curve at half-maximal effect; as to activity change, negative = inhibition: top concentration of the series differs between compounds
Sequence of Voltage-gated inwardly rectifying potassium channel KCNH2 (Homo sapiens) (Q12809 whole entry, looked up): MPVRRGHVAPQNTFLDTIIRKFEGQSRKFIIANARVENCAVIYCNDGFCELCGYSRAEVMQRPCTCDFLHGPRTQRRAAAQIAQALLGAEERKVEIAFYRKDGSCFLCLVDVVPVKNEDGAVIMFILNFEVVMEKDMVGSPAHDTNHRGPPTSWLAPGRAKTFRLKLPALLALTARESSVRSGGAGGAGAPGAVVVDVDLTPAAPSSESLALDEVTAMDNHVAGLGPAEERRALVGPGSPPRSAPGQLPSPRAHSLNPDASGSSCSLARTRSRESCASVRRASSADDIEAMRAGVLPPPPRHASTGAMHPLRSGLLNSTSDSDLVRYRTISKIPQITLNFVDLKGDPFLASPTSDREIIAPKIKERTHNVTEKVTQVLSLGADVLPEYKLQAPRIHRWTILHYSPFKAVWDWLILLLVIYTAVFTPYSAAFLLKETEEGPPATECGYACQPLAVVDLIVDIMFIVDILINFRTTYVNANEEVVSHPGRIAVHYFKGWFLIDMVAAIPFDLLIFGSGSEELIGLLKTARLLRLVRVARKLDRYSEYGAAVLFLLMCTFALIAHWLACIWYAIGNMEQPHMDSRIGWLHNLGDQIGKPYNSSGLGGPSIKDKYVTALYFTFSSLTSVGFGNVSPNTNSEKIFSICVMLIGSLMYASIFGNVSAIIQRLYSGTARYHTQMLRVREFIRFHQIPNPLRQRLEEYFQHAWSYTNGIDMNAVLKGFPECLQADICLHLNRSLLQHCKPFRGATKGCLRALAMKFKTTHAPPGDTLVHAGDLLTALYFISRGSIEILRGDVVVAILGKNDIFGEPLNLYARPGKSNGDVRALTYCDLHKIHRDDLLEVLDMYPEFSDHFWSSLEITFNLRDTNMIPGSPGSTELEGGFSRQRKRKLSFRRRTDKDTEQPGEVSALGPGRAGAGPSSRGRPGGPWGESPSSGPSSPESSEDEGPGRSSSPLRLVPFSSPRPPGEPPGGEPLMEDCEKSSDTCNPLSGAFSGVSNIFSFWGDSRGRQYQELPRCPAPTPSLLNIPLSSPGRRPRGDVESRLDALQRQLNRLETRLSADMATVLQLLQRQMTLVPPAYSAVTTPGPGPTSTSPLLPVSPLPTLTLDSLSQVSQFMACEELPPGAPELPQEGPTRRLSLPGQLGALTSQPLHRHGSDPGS
Summary of the method: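 U2OS cells BacMam-transduced with hERG, 2000 cells/well, compound ~10 min at 37 °C before stimulation buffer. FluxOR thallium flux fluorescence read kinetically on FDSS; decrease indicates block; AC50 from Hill fits.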

[16] = target: Cytochrome P450 3A4 (Homo sapiens) (UniProt P08684); assay: qHTS Assay for Activators of Cytochrome P450 3A4 (AID 885); also: nearly all actives have a fitted effect of over 65% in size
Sequence of Cytochrome P450 3A4 (Homo sapiens) (P08684 whole entry, looked up): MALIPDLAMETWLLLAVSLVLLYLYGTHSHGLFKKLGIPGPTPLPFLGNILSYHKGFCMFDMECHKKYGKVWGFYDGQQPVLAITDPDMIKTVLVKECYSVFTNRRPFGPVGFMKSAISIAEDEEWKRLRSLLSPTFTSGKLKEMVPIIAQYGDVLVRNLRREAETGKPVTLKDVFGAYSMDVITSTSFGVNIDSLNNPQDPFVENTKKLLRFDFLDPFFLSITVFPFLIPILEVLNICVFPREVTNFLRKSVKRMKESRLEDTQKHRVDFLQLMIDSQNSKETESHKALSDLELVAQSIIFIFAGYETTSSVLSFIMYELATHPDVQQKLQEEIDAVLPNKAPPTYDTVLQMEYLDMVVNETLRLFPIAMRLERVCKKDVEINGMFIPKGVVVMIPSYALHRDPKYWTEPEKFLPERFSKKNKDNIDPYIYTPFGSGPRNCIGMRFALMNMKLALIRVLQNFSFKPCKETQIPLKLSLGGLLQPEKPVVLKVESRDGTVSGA
Summary of the method: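 Quantitative HTS format: compounds preincubated with 20nM human CYP3A4 and Luciferin-PPXE substrate at KM, reaction started by NADPH regeneration, stopped after 60 min, luciferase luminescence read 20 min later.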

[17] = target: Rap guanine nucleotide exchange factor 3 (Homo sapiens) (UniProt O95398); assay: Confirmatory qHTS for agonist of cAMP-regulated guanine nucleotide exchange factor 3 (EPAC1) (AID 1645881);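 also: EPAC1 catalysed release of BODIPY-GDP from Rap1B seen as fluorescence loss; nearly all actives have a fitted effect of over 75% in size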
[18] = target: Rap guanine nucleotide exchange factor 4 (Homo sapiens) (UniProt Q8WZA2); assay: Confirmatory qHTS for agonist of cAMP-regulated guanine nucleotide exchange factor 4 (EPAC2) (AID 1645884)
Sequence of Rap guanine nucleotide exchange factor 4 (Homo sapiens) (Q8WZA2 whole entry, looked up): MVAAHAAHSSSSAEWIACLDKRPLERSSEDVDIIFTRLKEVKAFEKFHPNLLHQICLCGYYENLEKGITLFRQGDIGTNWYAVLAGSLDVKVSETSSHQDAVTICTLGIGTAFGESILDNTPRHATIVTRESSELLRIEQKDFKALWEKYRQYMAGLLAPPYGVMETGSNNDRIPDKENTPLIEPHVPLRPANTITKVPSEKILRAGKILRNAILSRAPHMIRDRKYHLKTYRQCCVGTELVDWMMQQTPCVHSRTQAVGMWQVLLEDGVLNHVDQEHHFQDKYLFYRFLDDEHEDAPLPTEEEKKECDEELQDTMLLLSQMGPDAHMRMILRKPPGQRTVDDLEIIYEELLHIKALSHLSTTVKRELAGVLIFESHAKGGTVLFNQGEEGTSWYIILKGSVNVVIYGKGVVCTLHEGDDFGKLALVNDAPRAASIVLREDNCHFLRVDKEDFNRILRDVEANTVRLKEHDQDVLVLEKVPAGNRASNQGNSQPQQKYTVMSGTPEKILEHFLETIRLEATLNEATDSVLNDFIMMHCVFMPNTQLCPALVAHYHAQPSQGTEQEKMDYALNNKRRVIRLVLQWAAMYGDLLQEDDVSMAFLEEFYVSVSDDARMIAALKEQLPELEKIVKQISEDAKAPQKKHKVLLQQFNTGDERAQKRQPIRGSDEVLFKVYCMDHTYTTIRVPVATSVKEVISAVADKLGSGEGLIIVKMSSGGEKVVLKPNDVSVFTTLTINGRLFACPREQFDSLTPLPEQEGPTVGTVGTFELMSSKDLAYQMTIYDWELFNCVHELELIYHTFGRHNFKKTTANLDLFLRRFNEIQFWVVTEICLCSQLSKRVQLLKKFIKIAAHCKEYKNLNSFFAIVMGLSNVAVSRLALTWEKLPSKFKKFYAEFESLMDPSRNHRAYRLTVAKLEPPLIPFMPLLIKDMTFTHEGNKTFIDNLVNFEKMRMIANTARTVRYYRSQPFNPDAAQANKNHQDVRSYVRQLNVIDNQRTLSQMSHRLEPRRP

[19] = Counterscreen qHTS for small molecule stabilizers of the endoplasmic reticulum resident proteome: GLuc-NoTag assay (AID 1508627);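 also: SH-SY5Y cells given compound then 100 nM thapsigargin to empty ER calcium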
Summary of the method: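 Luminescence of Gaussia luciferase secreted into the medium (coelenterazine, 0.07x final, unlysed cells) was the read-out. Human SH-SY5Y neuroblastoma cells constitutively secreting untagged GLuc received compound for 19 h, then 100 nM thapsigargin for 4 h.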

CN(Cc1ccc(C(=O)O)cc1)c1ccc(OCc2c(-c3c(Cl)cccc3Cl)noc2C2CC2)nc1C(F)(F)F
Potency (Furin (Homo sapiens)): 9.61 µM (active) | Potency [1]: 13.9 µM (active) | Potency [2]: 2.21 µM (active) | Potency [3]: 2.21 µM (active) | Potency [4]: 6.31 µM (active) | Potency [5]: inactive | Potency [6]: inactive | Potency [7]: 13.1 µM (active)

Fc1ccccc1CNCc1ccc(-c2ccnc3[nH]ccc23)cc1
Potency [8]: inactive

O=C(O)c1ccc(O)c2ncc(N3CCCN(CCc4cccc5ccccc45)CC3)cc12
Potency (Furin (Homo sapiens)): 49.4 µM (active) | Potency [1]: 49.4 µM (active) | Potency [2]: 13.9 µM (active) | Potency [3]: 13.9 µM (active) | Potency [4]: 3.55 µM (active) | Potency [5]: inactive | Potency [6]: inactive | Potency [7]: 6.58 µM (active)

CC(=O)N1c2ccc(-c3ccc(C(=O)O)cc3)cc2C(Nc2ccc(Cl)cc2)CC1C (centres undefined)
Potency (Furin (Homo sapiens)): inactive | Potency [2]: 17.5 µM (active) | Potency [3]: 12.4 µM (active) | Potency [4]: 70.8 µM (active) | Potency [6]: inactive | Potency [7]: 0.093 µM (active)

Cn1cnc(-c2nccc3c(=O)[nH]c(OCCCC(F)(F)F)nc23)c1
outcome [9]: inactive

CN(C)CCCCCCNC(=O)c1cccc(-c2cc(O)c3ncccc3c2)c1
outcome [9]: inactive

CCCCCCCCCCCCC/C=C/[C@@H](O)[C@H](CO)N(C)C
activity change, negative = inhibition [10]: -20.6% [at 3.88 µM]

CCOC(=O)CCC(=O)O[C@H]1[C@H](O[C@@H]2[C@@H](C)[C@H](O[C@H]3C[C@@](C)(OC)[C@@H](O)[C@H](C)O3)[C@@H](C)C(=O)O[C@H](CC)[C@@](C)(O)[C@H](O)[C@@H](C)C(=O)[C@H](C)C[C@@]2(C)O)O[C@H](C)C[C@@H]1N(C)C
activity change, negative = inhibition ([11]; at 17.2 µM (top of the series)): -0.678% | Potency [12]: > 20.6 µM

Cc1nc2c(O)cccc2c(=O)[nH]1
Potency [13]: 15.8 µM (active) | Potency [12]: > 46 µM | Potency [14]: inactive | Potency [10]: inactive

C=C1C(=O)O[C@H]2[C@H]1CC/C(C)=C\CC[C@@]1(C)O[C@@H]21
Potency [15]: inactive

Cn1cc(C2=C(c3cn(CCCSC(=N)N)c4ccccc34)C(=O)NC2=O)c2ccccc21
Potency [16]: inactive | Potency [10]: inactive | Potency [8]: 6.02 µM (active)

C#C[C@]1(OC(C)=O)CC[C@H]2[C@@H]3CCC4=CC(=O)CC[C@@H]4[C@H]3CC[C@@]21C
outcome [17]: inactive | outcome [18]: inactive

CN1CCN(CCC=C2c3ccccc3Sc3ccc(S(=O)(=O)N(C)C)cc32)CC1
activity change, negative = inhibition ([11]; at 38 µM (top of the series)): 18.8% | Potency [13]: inactive | Potency [16]: inactive | Potency [14]: inactive | Potency [15]: 10 µM (active)

CS(=O)(=O)CCNCc1nc(-c2ccc3ncnc(Nc4ccc(OCc5cccc(F)c5)c(Cl)c4)c3c2)cs1
Potency [16]: inactive | Potency [19]: inactive

O=c1[nH]ccc2c(S(=O)(=O)N3CCCNCC3)cccc12
Potency [19]: inactive

CCC(=O)O[C@H]1CC[C@H]2[C@@H]3CCc4cc(O)ccc4[C@H]3CC[C@]12C
outcome [17]: inactive | outcome [18]: inactive

Cc1cc(I)ccc1Nc1c(C(=O)NOCC2CC2)cc(F)c(F)c1F
Potency [10]: inactive
